According to PubChem BioAssay AID720608 (Broad Institute, 2013):
Results with a measured potency or affinity are listed apart. Records with an inconclusive call do not appear. Activity calls are given as the source filed them.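 Rule for the calls: active = compound whose fitted half-maximal concentration stays within twice the top dose, with falling signal, in all three exposure times; inconclusive = mixed calls across exposure times, weak flat curves, or poor fits; inactive = inactive at every exposure time, including opposite-direction effects.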

Experiment: SR lymphoma cell viability over time, late-stage follow-up, mechanism study for HRAS target identification, CellTiter-Glo ATP luminescence, 8-48 h, dry powder (AID 720608)

Cc1onc(C(=O)N2CCN(C(c3ccncc3)c3ccncc3)CC2)c1[N+](=O)[O-]
outcome: inactive
